Data published in PubChem BioAssay AID1259313 (Sanford-Burnham Center for Chemical Genomics, 2017).
The campaign covered roughly 340,000 compounds. About 8,500 (2.5%) were called active.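 How the source made its calls: active means melting temperature shift of at least 10% of the positive control shift, at one fixed dose; inactive means the rest.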 The list comes from a sample in which actives are over-represented; it also holds similar structures and randomly drawn compounds.

Each molecule was assayed on Glutamate receptor ionotropic, NMDA 3A (GRIN3A) ligand-binding domain (assay: binders of NR3A ligand-binding domain, primary screen, biophysical, differential scanning fluorimetry, uHTS (AID 1259313)). Conditions: NR3A LBD differential scanning fluorimetry, at 25 µM, stronger effect = higher value, 0% = protein alone, 100% = glycine-bound protein.
COc1ccc(NS(=O)(=O)c2ccc(C)c(C(=O)NNC(=O)c3csc(N4CCOCC4)n3)c2)cc1 was tested, and the Tm shift relative to glycine control was 0.91% (inactive).
In the case of CCOc1cc(-c2cc(-c3ccc(NC(C)=O)cc3)nc(N)c2C#N)ccc1O, the Tm shift relative to glycine control is reported as -13.2% (inactive).
In the case of Cc1ccc(NC(=O)O/N=C/c2cccc([N+](=O)[O-])c2)cc1, the Tm shift relative to glycine control is reported as 15.8% (active).
For COc1cccc(NC(=O)CSc2nnc(-c3cccnc3)o2)c1, the Tm shift relative to glycine control was -0.43% (inactive).
In the case of O=C(CCNC(=O)c1ccccc1)NN=Cc1ccc(Br)o1, the Tm shift relative to glycine control is reported as -3.41% (inactive).
For CCCc1cc(=O)oc2c(C)c(OC(C)C(=O)NCC(O)c3ccccc3)ccc12 (stereo not given), the Tm shift relative to glycine control was 0% (inactive).
For CCCn1nc(C(=O)Nc2ccc3nc(C)sc3c2)c2ccccc2c1=O, the Tm shift relative to glycine control was -1.69% (inactive).
With CCOc1ccccc1Nc1nnc(SCC(=O)NCC2CCCO2)s1 (stereo not given) the Tm shift relative to glycine control was 5.39% (inactive).
For COC(C(=O)NCc1ccccc1C)c1ccccc1 (stereo not given), the Tm shift relative to glycine control was -0.62% (inactive).
In the case of COCCCN1C(=O)c2ccc(C(=O)OCC(=O)NCc3ccccc3OC)cc2C1=O, the Tm shift relative to glycine control is reported as -0.26% (inactive).
For C/C(=N/NC(=O)CCc1ccccc1)c1ccco1, the Tm shift relative to glycine control was 13.4% (active).
O=C(Nc1ccc2c(c1)CCC2)c1ccc(Br)s1 was tested, and the Tm shift relative to glycine control was 14.5% (active).
O=C(NCCc1c[nH]c2ccccc12)c1cc2ccccc2oc1=O was tested, and the Tm shift relative to glycine control was -6.92% (inactive).
In the case of CC1=NN(C(N)=S)C(=O)C1N=Nc1cc(Cl)ccc1Cl (stereo not given), the Tm shift relative to glycine control is reported as 8.72% (inactive).
C/C(Cc1ccccc1)=N\NC(=O)CNC(=O)c1cccc(Br)c1 was tested, and the Tm shift relative to glycine control was -3.32% (inactive).
In the case of CN(C)/C=C(/C(=O)c1ccc(Cl)c(Cl)c1)c1nnnn1-c1ccccc1, the Tm shift relative to glycine control is reported as -0.1% (inactive).
For Cc1ccc(NC(=S)N2CCN(c3ncccn3)CC2)cc1C, the Tm shift relative to glycine control was -1.38% (inactive).
COc1ccc(/C=N/N=C/c2c[nH]c(=O)c(C#N)c2Nc2ccccc2)cc1 was tested, and the Tm shift relative to glycine control was 35.8% (active).
c1cnc(N2CCN(c3ccc4ccccc4n3)CC2)nc1 was tested, and the Tm shift relative to glycine control was -1.6% (inactive).
CCc1cccc(CC)c1NC(=S)NCc1ccc2[nH]c(C)cc2c1 was tested, and the Tm shift relative to glycine control was -6.16% (inactive).
CCC12CN3CC(CC)(CN(C1)C31C(=O)N(C)c3ccc(C)cc31)C2=O (stereo not given) was tested, and the Tm shift relative to glycine control was 0% (inactive).
For CCC1CCCCN1C(=S)Nc1ccc(S(=O)(=O)Nc2ncccn2)cc1 (stereo not given), the Tm shift relative to glycine control was -1.92% (inactive).
In the case of COc1ccc(-c2cn[nH]c2-c2ccc(OC)cc2)cc1, the Tm shift relative to glycine control is reported as 0% (inactive).
In the case of COc1ccc2oc(C(=O)NCc3ccco3)c(C)c2c1, the Tm shift relative to glycine control is reported as 0.95% (inactive).
With COC(=O)c1ccc(NC(=O)Nc2ccc(C)cc2)cc1 the Tm shift relative to glycine control was 14.4% (active).
With CC(C)OC(=O)c1ccc(COc2ccc3ccc(=O)oc3c2)o1 the Tm shift relative to glycine control was 1.19% (inactive).
In the case of Cc1ccc(C(=O)Nc2nc3ccc(Cl)cc3s2)o1, the Tm shift relative to glycine control is reported as 11.1% (active).
For COc1ccc(NC(=O)C2CCN(S(=O)(=O)c3ccc4[nH]c(=O)oc4c3)CC2)c(OC)c1, the Tm shift relative to glycine control was -2.13% (inactive).
In the case of O=C(Nc1cccc(Br)c1)c1ccc2snnc2c1, the Tm shift relative to glycine control is reported as -4.74% (inactive).
For Cc1cccc(NC(=O)CCN2CC(C)CC(C)C2)c1 (stereo not given), the Tm shift relative to glycine control was -0.71% (inactive).
With Cc1ccc(NC(=O)CSCC(=O)N2CCOCC2)cc1 the Tm shift relative to glycine control was 1.21% (inactive).
With Cc1cc(C(=O)OCC(=O)NCc2ccco2)c(C)n1-c1ccccc1 the Tm shift relative to glycine control was -1.04% (inactive).
With O=C(CCc1ccc(S(=O)(=O)N2CCOCC2)cc1)OCC(=O)c1ccc(Br)cc1 the Tm shift relative to glycine control was -0.17% (inactive).
For Cc1cc(=O)cc(C)[nH]1, the Tm shift relative to glycine control was 13% (active).
CSCCC(NS(=O)(=O)c1ccc(C)cc1)C(=O)N(C)CC(=O)Nc1ccccc1Br (stereo not given) was tested, and the Tm shift relative to glycine control was 0.34% (inactive).
With CCC(CC)C(=O)Nc1cccc(C(=O)N2CCCC2)c1 the Tm shift relative to glycine control was -2.45% (inactive).
For N#Cc1ccccc1NC(=O)c1cccc(COc2ccc(Cl)cc2Cl)c1, the Tm shift relative to glycine control was 7.12% (inactive).
In the case of CCOc1cnc(-c2c(-c3ccccc3Cl)noc2C)o1, the Tm shift relative to glycine control is reported as -1.94% (inactive).
For COC(=O)C1=C(C)N(Cc2ccccc2)C(=NCCCOC(C)C)N[C@H]1c1ccccc1, the Tm shift relative to glycine control was -2.6% (inactive).
In the case of COc1ccc(Br)cc1/C=N/Nc1ccc(S(=O)(=O)Nc2ccccc2C(=O)O)cc1[N+](=O)[O-], the Tm shift relative to glycine control is reported as 503% (active).
With COc1cccc(C=CC(=O)C=CC=Cc2ccccc2)c1 the Tm shift relative to glycine control was -1.98% (inactive).
For Cc1ccc(NC(=O)CC2C(=O)N(Cc3ccccc3)C(=S)N2NC(=O)c2cccc(F)c2)c(C)c1 (stereo not given), the Tm shift relative to glycine control was 19.1% (active).
In the case of CCOC(=O)c1ccc(-c2ccc(C(=O)Nc3cccnc3)o2)cc1, the Tm shift relative to glycine control is reported as -18.8% (inactive).
Cc1cc(NC(=O)Nc2ccc(Cl)cc2)n(-c2ccccc2)n1 was tested, and the Tm shift relative to glycine control was 3.84% (inactive).
CC1=CC(=C(C#N)c2nc3ccccc3s2)C=C(C)N1c1ccc(F)cc1F was tested, and the Tm shift relative to glycine control was -4.96% (inactive).
For COCCNC(=O)Nc1ccc2nc(-c3ccco3)c(-c3ccco3)nc2c1, the Tm shift relative to glycine control was -1.95% (inactive).
With COc1ccc(NC(=O)c2cc(-c3ccc(C)o3)nc3ccccc23)cc1 the Tm shift relative to glycine control was 3.74% (inactive).
With CCCCn1c(SCc2ncc(-c3ccccc3)o2)nc2cc(S(N)(=O)=O)ccc21 the Tm shift relative to glycine control was -10.6% (inactive).
For O=C(Nc1ccccc1C(=O)N1CCOCC1)C1CCC(=O)N1C1CCCC1 (stereo not given), the Tm shift relative to glycine control was -0.29% (inactive).
O=C(O)c1ccccc1/C=N/Nc1ccc(S(=O)(=O)Nc2ccc(Cl)cc2)cc1[N+](=O)[O-] was tested, and the Tm shift relative to glycine control was 9.21% (inactive).
O=C(Nc1nnc(COc2ccccc2)s1)Nc1ccccc1F was tested, and the Tm shift relative to glycine control was 1.33% (inactive).
CC(Oc1cccc(NC(=O)c2cccs2)c1)C(=O)c1ccccc1 (stereo not given) was tested, and the Tm shift relative to glycine control was -12.8% (inactive).
N#C/C(=C(/O)COC(=O)COc1ccc(Cl)cc1)c1nc2ccccc2[nH]1 was tested, and the Tm shift relative to glycine control was 7.42% (inactive).
With CCC(Oc1ccccc1C)C(=O)Nc1ccc(S(=O)(=O)Nc2cc(C)on2)cc1 (stereo not given) the Tm shift relative to glycine control was 3.83% (inactive).
O=S(=O)(NC1CCCCC1N1CCN(c2ccccc2F)CC1)c1ccccc1 (stereo not given) was tested, and the Tm shift relative to glycine control was -1.62% (inactive).
COc1ccc(-c2csc3ncnc(N4CCN(S(=O)(=O)c5ccccc5C#N)CC4)c23)cc1 was tested, and the Tm shift relative to glycine control was -2.57% (inactive).
Cc1c(CC(=O)N2CCN(C(=O)C3COc4ccccc4O3)CC2)c(=O)oc2c(O)c(O)ccc12 (stereo not given) was tested, and the Tm shift relative to glycine control was 1.85% (inactive).
For CN(C)Cc1c(O)ccc2occ(C(O)c3ccccc3)c12 (stereo not given), the Tm shift relative to glycine control was -0.8% (inactive).
With CCOC(=O)C1=C(CC)Nc2ccccc2N=C1NC(=O)c1cccc(S(=O)(=O)N2CCCC2)c1 the Tm shift relative to glycine control was 0% (inactive).
With C=C(C)COc1ccc(-c2n[nH]c(C)c2-c2ccccc2)c(O)c1 the Tm shift relative to glycine control was 10.9% (active).
COc1cc(C(C)=O)ccc1OC(=O)CN1C(=O)c2ccccc2C1=O was tested, and the Tm shift relative to glycine control was -1.44% (inactive).
In the case of Cc1ccn2cc(-c3nonc3C)cc2c1, the Tm shift relative to glycine control is reported as -33.8% (inactive).
With COc1ccc(C(=O)Nc2cccc(NC(=O)c3ccc(OC)cc3OC)n2)c(OC)c1 the Tm shift relative to glycine control was 3.62% (inactive).
C=CCn1c(SCc2ccc(C(=O)NCCO)cc2)nc2ccccc2c1=O was tested, and the Tm shift relative to glycine control was -2.22% (inactive).
For O=S(=O)(Nc1ncnc2sccc12)c1cccc(F)c1, the Tm shift relative to glycine control was -0.96% (inactive).
For CCc1ccnc(NS(=O)(=O)c2ccc3c(c2)OCCO3)c1, the Tm shift relative to glycine control was -2.2% (inactive).
With CCCCCCCCCCOC(=O)Cn1c(COc2ccc(C)cc2)[n+](C)c2ccccc21 the Tm shift relative to glycine control was -408% (inactive).
Cc1ccc(NC(=O)Cn2cnc3c(OCc4ccccc4)ncnc32)cc1C was tested, and the Tm shift relative to glycine control was -1.41% (inactive).
In the case of COc1cccc(N2CC(C(=O)NCc3n[nH]c(=O)c4ccccc34)CC2=O)c1 (stereo not given), the Tm shift relative to glycine control is reported as -0.43% (inactive).
COc1cc2[nH]c(=S)n(Cc3ccc(F)cc3)c(=O)c2cc1OC was tested, and the Tm shift relative to glycine control was 16.4% (active).
For CCO[C@@H]1OC(C(N)=O)=C[C@H](c2ccc(Br)cc2)[C@H]1CCCO, the Tm shift relative to glycine control was 2.58% (inactive).
Cc1noc(C)c1S(=O)(=O)Nc1ccc(C(=O)N2CCN(c3ccc(F)cc3)CC2)cc1 was tested, and the Tm shift relative to glycine control was -0.58% (inactive).
For COc1ccc(-c2nn(-c3ccccc3)cc2C(=O)Nc2nccs2)cc1OC, the Tm shift relative to glycine control was -1.92% (inactive).
With Nc1nc(C23CC4CC(CC(C4)C2)C3)cs1 the Tm shift relative to glycine control was -1.42% (inactive).
For CSc1ccc(Cl)c(C(=O)OCC(=O)N2CC(C)OC(C)C2)c1 (stereo not given), the Tm shift relative to glycine control was 1.12% (inactive).
For CCCCn1c(N)c(N(CCC(C)C)C(=O)CC2OC(=O)c3ccccc32)c(=O)[nH]c1=O (stereo not given), the Tm shift relative to glycine control was -1.19% (inactive).
For Cc1c(C(=O)Nc2cccc(S(=O)(=O)N3CCOCC3)c2)oc2ccccc12, the Tm shift relative to glycine control was -5.92% (inactive).
With Cc1ccc(-n2nc3ccc(NC(=O)/C=C/c4ccco4)cc3n2)cc1C the Tm shift relative to glycine control was 32.1% (active).
In the case of O=C(c1ccc(F)cc1)N1CCC(n2nnc3ccccc32)CC1, the Tm shift relative to glycine control is reported as 3.22% (inactive).
For CC(C(=O)c1ccc(-c2ccccc2)cc1)[n+]1cccc(Br)c1 (stereo not given), the Tm shift relative to glycine control was -2.4% (inactive).
For O=C(/C=C/c1ccc(Cl)cc1)Nc1ccc(Br)cn1, the Tm shift relative to glycine control was 0.46% (inactive).
In the case of Cc1ccc(CNC(=O)[C@@H](NC(=O)Cc2ccccc2)C(C)C)cc1, the Tm shift relative to glycine control is reported as -6.13% (inactive).
COc1ccccc1Cn1c(C)nnc1-c1cnn(C)c1N was tested, and the Tm shift relative to glycine control was 1% (inactive).
With CC1=C(C)C(=O)OC(C(C)C2CCC3C4CC=C5CC(OC6OC(COC7OC(CO)C(O)C(O)C7O)C(O)C(O)C6O)CC(O)C5(C)C4CCC23C)C1 (stereo not given) the Tm shift relative to glycine control was -4.54% (inactive).
In the case of O=C(Nc1ccc(Cl)cc1)Nc1nnc(/C=C/c2ccccc2)s1, the Tm shift relative to glycine control is reported as 10.2% (active).
In the case of COc1ccc2nc(Nc3nc(-c4ccncc4)cs3)sc2c1, the Tm shift relative to glycine control is reported as 23.1% (active).
With O=C(Cn1cc(/C=N/NC(=O)c2cccc(C(F)(F)F)c2)c2ccccc21)Nc1ccc(F)cc1 the Tm shift relative to glycine control was 15.8% (active).
In the case of Cc1nn(Cc2ccccc2)c2c1C(c1ccccc1)C(C#N)=C(N)O2 (stereo not given), the Tm shift relative to glycine control is reported as 2.39% (inactive).
With Cn1c(=O)c2ccccc2n(CC(=O)Nc2ccc3c(c2)OCCO3)c1=O the Tm shift relative to glycine control was -1.03% (inactive).
CCN1C(=O)[C@H]2[C@@H](c3ccc(-c4ccc(OC)cc4)cc3)N[C@@](Cc3ccccc3)(C(=O)OC)[C@H]2C1=O was tested, and the Tm shift relative to glycine control was -3.39% (inactive).
In the case of O=C(Nc1cc(C(F)(F)F)ccc1Cl)C(=O)N1CCCCC1, the Tm shift relative to glycine control is reported as -10.1% (inactive).
For Cc1c(S(=O)(=O)N2CC(C)CC(C)C2)c(=O)n(C)c(=O)n1C (stereo not given), the Tm shift relative to glycine control was 11.1% (active).
COc1ccc(/C=C/C(=O)c2ccc(NS(=O)(=O)c3ccc(C)cc3)cc2)cc1O was tested, and the Tm shift relative to glycine control was 24.6% (active).
With CC(C)OC(=O)c1ccc(NCc2cc(O)ccc2O)cc1Cl the Tm shift relative to glycine control was -1.69% (inactive).
COc1cccc(CNS(=O)(=O)c2ccc3c(c2)N(C(C)=O)CCS3)c1 was tested, and the Tm shift relative to glycine control was 11.5% (active).
